# gsp antagonist: gsp mutant antagonism. gsp-mutant cells, cAMP HTRF, 30 min. Potency, µM (doses to about 76.9 µM), inactives show at the highest dose activity change, negative = inhibition, hits mostly inhibitors. hit rate 0.4% among 340,000. AID 624288; calls by dose curve; cell line not stated here;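 note: intracellular cAMP measured with PDE inhibitor Ro 20-1724 present during compound exposure; potency is the fitted concentration of half-maximal effect; % is set by controls: 0 for no effect and ±100 for the full control effect; nearly all actives have a fitted effect of over 65% in size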
#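 G418-selected cells were plated in DMEM/10% FBS for 16-24 h at 37C, then treated with compounds plus the PDE inhibitor […] (300 uM solution added) for 30 min at 37C. Intracellular cAMP was measured by HTRF after 30 min lysis at room temperature.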
# MmCpn inh: blocks the Methanococcus maripaludis chaperonin Mm-Cpn; purified Mm-Cpn ATPase, ADP Transcreener TR-FRET; Potency, µM (titrated, usually from 76.9 µM), for the others: at the highest dose activity, negative = inhibition, usual class: inhibitors; hit rate 0.031% among 330,000; note: potency is the fitted concentration of half-maximal effect; % is set by controls: 0 for no effect and ±100 for the full control effect; nearly all actives have a fitted effect of over 80% in size
#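 Compound-treated chaperonin, 25 nM final, turns over 10 uM ATP at 37°C for 30 min following a 10 min preincubation; ADP generated competes with ADP-d2 for Eu-cryptate antibody, lowering FRET.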
# gsp agonist: agonists of gsp mutant (McCune-Albright syndrome) | AID 624287 | hit rate 0.13% among 340,000 | Potency, µM (doses to about 76.9 µM), for the others: at the highest dose activation (cAMP increase), hits mostly activators | gsp mutant cells, cAMP HTRF, 30 min; active = well fitted activation curve with a large enough effect; inconclusive = small, poorly fitted or top-dose-only effect, or another doubt; inactive = no such curve, though single readings can be large or run the other way; cell line not stated here;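 note: phosphodiesterase inhibitor Ro 20-1724 added with compounds to block cAMP breakdown; potency is the fitted concentration of half-maximal effect; nearly all actives have a fitted effect of over 60% in size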
#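 Cells stably selected in G418 were plated at 2000/well, grown 16-24 hr, then given compounds in DMSO with the PDE inhibitor […] (300 uM solution added) for 30 min at 37C; cAMP was read by HTRF.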
# CCT modulator: changes cytosolic chaperonin activity | purified chaperonin ATPase assay, HTRF ADP detection, 30 min | activity change, % (test concentration not listed), hits read low | hit rate 0.3% among 360,000 | AID 651819; in the data active = activity change below about -30%; note: % is set by controls: 0 for no effect and ±100 for the full control effect
#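 ATPase activity: ADP formed was measured by HTRF Transcreener (665/615 nm ratio) after 30 min at 37 deg C with 10 uM ATP. Compounds screened at one 76 uM concentration against 40 or 20 nM TRiC in Tris pH 7.4/KCl/MgCl2/DTT buffer.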
# RXFP1 ag: agonists of human relaxin receptor RXFP1 | hit rate 0.3% among 370,000 | Potency, µM (highest dose often 57.5 µM), without a hit: at the top dose activation, usual class: activators | HEK293T-RXFP1 cAMP TR-FRET, 30 min; response scale: percent of porcine relaxin response, buffer zero | Q9HBX9 | AID 2676; note: potency is the fitted concentration of half-maximal effect; % is set by controls: 0 for no effect and ±100 for the full control effect; nearly all actives have a fitted effect of over 60% in size
# Target sequence (Q9HBX9 whole entry, looked up): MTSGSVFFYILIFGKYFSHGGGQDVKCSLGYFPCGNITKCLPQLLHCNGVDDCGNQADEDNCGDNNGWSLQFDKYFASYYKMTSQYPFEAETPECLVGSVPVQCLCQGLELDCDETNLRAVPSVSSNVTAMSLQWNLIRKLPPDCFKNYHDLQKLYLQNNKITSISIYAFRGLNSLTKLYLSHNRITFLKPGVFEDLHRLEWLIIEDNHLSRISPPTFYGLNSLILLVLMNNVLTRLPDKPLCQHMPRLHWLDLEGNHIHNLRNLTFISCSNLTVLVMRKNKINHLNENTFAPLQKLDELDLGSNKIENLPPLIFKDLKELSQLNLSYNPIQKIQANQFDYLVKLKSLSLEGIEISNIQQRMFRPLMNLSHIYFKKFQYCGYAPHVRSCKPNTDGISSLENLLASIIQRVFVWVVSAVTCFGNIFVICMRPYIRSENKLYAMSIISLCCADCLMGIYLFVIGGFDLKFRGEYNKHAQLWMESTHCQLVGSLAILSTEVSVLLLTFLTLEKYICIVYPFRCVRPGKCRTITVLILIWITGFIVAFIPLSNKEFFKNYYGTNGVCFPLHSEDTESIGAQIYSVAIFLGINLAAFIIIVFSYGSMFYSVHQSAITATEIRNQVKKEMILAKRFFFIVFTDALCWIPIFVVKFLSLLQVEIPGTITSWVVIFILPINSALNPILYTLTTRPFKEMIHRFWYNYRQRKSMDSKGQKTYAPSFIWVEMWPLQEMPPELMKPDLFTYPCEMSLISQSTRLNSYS
#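 Agonist response is measured as cAMP accumulation in an RXFP1-transfected HEK293T line under PDE4 inhibition. Values are scaled between buffer-only and 29 nM porcine relaxin, and EC50s come from standard Hill equation fits.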
# RXFP1 antag: antagonists of human relaxin receptor RXFP1; Q9HBX9; HEK293-RXFP1, relaxin-stimulated cAMP HTRF, 30 min; active compounds read low; activity change, negative = inhibition, % at 57.5 µM; hit rate 0.59% among 350,000; AID 1259400;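 active = activity change of -60% or lower, but not beyond a set lower limit; inconclusive = change between -60% and -40%, or beyond the set limit; inactive = change above -40%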; note: % is set by controls: 0 for no effect and ±100 for the full control effect
# Active calls of the source: *; ? = inconclusive; / = not tested or not shown; [ ] = dose if it differs, or a comment. A selection: hits, their analogues and other compounds. The true share with any hit is near 1.2%. Unless noted, calls come from the whole dose curve; as a rule, active = well fitted curve in the direction sought with a large enough effect; inconclusive = small, poorly fitted or top-dose-only effect, or another doubt; inactive = no such curve, though single readings can be large; an effect the other way counts as inactive or inconclusive.
SMILES,gsp antagonist,MmCpn inh,gsp agonist,CCT modulator,RXFP1 ag,RXFP1 antag
Nc1nonc1C(=O)NCCN=Cc1cc(Cc2ccccc2)cc(Br)c1O,-15.9%,-0.1%,0.0%,-0.3,2.0%,-73.0*
COC(=O)c1c(NC(=O)CCCOc2ccc(C(C)(C)C)cc2)sc2c1C(C(=O)OC)CC2 (stereo not given),/,/,/,/,3.0%,-20.2
O=C(Nc1ccc(S(=O)(=O)N2CCOCC2)cc1)c1cc(-c2cc(Cl)ccc2O)n[nH]1,?,2.5%,-35.4%,0.2,1.1%,-60.3*
O=S(=O)(Nc1ccc(F)c(Cl)c1)c1ccc(Br)s1,/,/,/,/,7.6%,-3.5
O=C(N/N=C/c1ccc(OC(=O)c2ccccc2Cl)cc1)c1cc(O)cc(O)c1,-10.8%,0.3%,-5.2%[15.4 µM],-5.0,1.6%,-85.0*
CCN(CC(=O)NCc1ccc(Cl)cc1)C(=O)CSc1ccc(Br)cc1,39.8µM*,2.7%,19.5%,-0.9,3.8%,-38.9
CC[N+](CC)(CCCCS(=O)(=O)[O-])CCNP1(=O)C=C(c2ccccc2)OC(c2ccccc2)=C1,25.4%,0.6%,?,0.4,15.8µM*,5.2
CC(C)Cn1cc(NC(=O)NCc2ccccc2Cl)c2ccccc2c1=O,/,/,/,/,5.3%,/
c1ccc(-c2csc(-c3ccncc3)n2)cc1,-0.5%,-0.9%,7.6%[15.4 µM],1.2,5.8%,-11.1
COCCCN1C(=O)C(O)=C(C(=O)c2ccco2)C1c1ccccc1 (stereo not given),16.7%,-1.2%,?,-1.5,?,31.0
O=C(Cn1ncc2c3ccccc3n(Cc3ccccc3)c2c1=O)NCCCN1CCCC1,0.8%,-5.4%,-1.5%,-1.1,-0.4%,-21.0
Cc1cc(-c2c(C)[nH]n(-c3ccccc3)c2=O)n(-c2ccccc2)n1,-2.8%,-3.3%,2.0%,-2.4,-4.3%,-1.9
Brc1ccsc1-c1csc(-c2ccncc2)n1,-2.8%,-10.0%,17.8µM*,1.5,17.6%,-2.8
CCOC(=O)N1CCc2c(sc3c2c(=O)n(CCc2ccccc2)c(=O)n3Cc2ccc(C)cc2C)C1,/,/,/,/,2.2%,2.4
O=c1c2ccccc2[nH]c(=S)n1CCc1ccccc1,11.4%,-15.1%,-15.1%,1.2,-1.1%,-11.3
C=C1N(C)c2cc([N+](=O)[O-])c(N)cc2C1(C)C,28.2µM*,-5.1%,-10.8%[15.4 µM],-0.2,-3.7%,-71.0*
O=C(CSc1nc(O)cc(=O)n1-c1ccccc1)Nc1ccc2c3c(cccc13)CC2,7.08µM*,-6.8%,-16.1%[15.4 µM],-2.4,1.7%,?
Cc1ccc(S(=O)(=O)N2CCOCC2)cc1NC(=O)CSc1nnc2cc(C)c3ccccc3n12,-2.6%,-8.9%,12.6%[15.4 µM],-29.3,6.1%,-2.8
CNc1oc(-c2cccs2)nc1S(=O)(=O)c1ccccc1,-45.1%,-1.2%,0.8%[15.4 µM],1.4,2.3%,-6.3
Cc1nc(Nc2ccccc2F)c2oc3ccccc3c2n1,-20.6%,-0.7%,5.6%[15.4 µM],-49.2*,6.1%,-16.7
COc1cc(CNC(=O)c2cnc3c(-c4cccc(C)c4)c(C)nn3c2C)cc(OC)c1OC,/,/,/,/,0.9%,-31.8
O=C1c2ccccc2C(=O)N1CCOc1ccccc1Br,-5.2%,-3.7%,3.55µM*,-5.2,0.5%,-5.1
Clc1ccc(-n2ncc3c(N4CCCCCC4)ncnc32)cc1,-5.2%,-3.0%,-24.2%,0.3,0.2%,/
CCn1c(CN2CCCCC2)nc2cc(NC(=O)COc3ccc([N+](=O)[O-])cc3)ccc21,/,/,/,/,-3.0%,1.0
O=C(Nc1cccc(S(=O)(=O)N2CCCCC2)c1)c1ccc(Cl)nc1,50.1µM*,-2.4%,-16.8%,0.4,/,-10.1
CSc1ccc(C(=O)N2CCc3ccc(NC(=O)c4ccccn4)cc3C2)cc1,31.6µM*,-3.0%,-64.2%,0.7,-1.3%,-68.7*
CCCC(=O)NC(c1ccc(C(C)C)cc1)c1ccc2cccnc2c1O (stereo not given),-3.4%,-0.6%,29.7%,-1.2,0.4%,?
CCCC(=O)NC(c1ccccc1Cl)c1ccc2cccnc2c1O (stereo not given),-6.1%,2.9%,13.7%,0.1,1.4%,-81.7*

# Bioassay records (PubChem BioAssay)
